Results reported in PubChem BioAssay (NCI).
The panel holds about 83,000 compounds, 20% with a hit somewhere; the sample as a whole holds those more often.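 Treatment: one concentration, 48 hours, 96-well format. Scoring: percent growth, with anything below 10 considered active.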

Assays:
Experiment in all cases: NCI-60 one-dose screen, 48 h (100 = growth as untreated, 0 = no growth, -100 = all killed)
SN12C renal = details: 10 µM
TK-10 renal = details: 10 µM unless noted
ACHN renal = details: 10 µM
CAKI-1 renal = details: 10 µM
A498 renal = details: 10 µM
MOLT-4 leukemia = details: 10 µM
RPMI-8226 leukemia = details: 10 µM
OVCAR-8 ovarian = details: 10 µM
OVCAR-5 ovarian = details: 10 µM
OVCAR-4 ovarian = details: 10 µM
SK-OV-3 ovarian = details: 10 µM
IGROV1 ovarian = details: 10 µM
OVCAR-3 ovarian = details: 10 µM
HS 578T breast = details: 10 µM
NCI/ADR-RES ovarian = details: 10 µM
UO-31 renal = details: 10 µM
SR leukemia = details: 10 µM
CCRF-CEM leukemia = details: 10 µM
EKVX NSCLC = details: 10 µM

Measured: growth

COc1cccc(COC(=O)Nc2ccccc2)c1OC
inactive: SN12C renal 96.9% | TK-10 renal 107% | ACHN renal 104% | CAKI-1 renal 88.5% | A498 renal 105% | MOLT-4 leukemia 100% | RPMI-8226 leukemia 90.1% | OVCAR-8 ovarian 96.9% | OVCAR-5 ovarian 105% | OVCAR-4 ovarian 117% | SK-OV-3 ovarian 111% | IGROV1 ovarian 101% | OVCAR-3 ovarian 111% | HS 578T breast 115% | NCI/ADR-RES ovarian 105%

N#CC(=Nc1cccc(F)c1)C1=C(O)c2ccccc2C1=O
inactive: SN12C renal 82.8% | UO-31 renal 78.6% | TK-10 renal 110% | ACHN renal 87.1% | CAKI-1 renal 47% | A498 renal 79.4% | MOLT-4 leukemia 96.5% | RPMI-8226 leukemia 82% | OVCAR-8 ovarian 85.4% | OVCAR-5 ovarian 103% | SK-OV-3 ovarian 98.7% | IGROV1 ovarian 100% | OVCAR-3 ovarian 92.7% | HS 578T breast 99.7% | NCI/ADR-RES ovarian 89.1%

O=S(=O)(O)c1cc(O)c2c(N=Cc3ccccc3O)c(S(=O)(=O)O)ccc2c1
inactive: SN12C renal 109% | UO-31 renal 73.2% | TK-10 renal 118% | ACHN renal 101% | CAKI-1 renal 96.2% | A498 renal 107% | MOLT-4 leukemia 99.2% | SR leukemia 95.1% | RPMI-8226 leukemia 97.5% | OVCAR-8 ovarian 105% | OVCAR-5 ovarian 103% | OVCAR-4 ovarian 109% | SK-OV-3 ovarian 103% | IGROV1 ovarian 88.4% | OVCAR-3 ovarian 105% | HS 578T breast 103% | NCI/ADR-RES ovarian 104%

COc1ccc(/C=C/c2cccc[n+]2C)cc1
inactive: SN12C renal 110% | UO-31 renal 64.9% | ACHN renal 91% | CAKI-1 renal 63% | A498 renal 71% | MOLT-4 leukemia 102% | RPMI-8226 leukemia 90.3% | OVCAR-8 ovarian 105% | OVCAR-5 ovarian 95.8% | OVCAR-4 ovarian 107% | SK-OV-3 ovarian 78.8% | IGROV1 ovarian 85.3% | OVCAR-3 ovarian 103% | HS 578T breast 119% | NCI/ADR-RES ovarian 103%

CCCCCC(C)(CC(=O)O)CC(=O)O
inactive: SN12C renal 110% | UO-31 renal 97.6% | TK-10 renal 111% | ACHN renal 103% | CAKI-1 renal 116% | A498 renal 113% | CCRF-CEM leukemia 107% | MOLT-4 leukemia 103% | SR leukemia 94.1% | RPMI-8226 leukemia 119% | OVCAR-8 ovarian 103% | OVCAR-5 ovarian 97.4% | OVCAR-4 ovarian 104% | IGROV1 ovarian 110% | OVCAR-3 ovarian 126% | HS 578T breast 107% | NCI/ADR-RES ovarian 119%

O=C(CCl)N1CCN(C/C=C/c2ccccc2)CC1
inactive: SN12C renal 64.6% | UO-31 renal 93.1% | TK-10 renal 85.6% | ACHN renal 95.8% | CAKI-1 renal 99.3% | A498 renal 94% | CCRF-CEM leukemia 21.7% | MOLT-4 leukemia 71.4% | SR leukemia 23.1% | RPMI-8226 leukemia 90.5% | OVCAR-8 ovarian 80% | OVCAR-5 ovarian 111% | OVCAR-4 ovarian 81.6% | SK-OV-3 ovarian 99.7% | IGROV1 ovarian 40.8% | OVCAR-3 ovarian 116% | HS 578T breast 100% | NCI/ADR-RES ovarian 105%

O=C(Cc1ccc(OCc2ccccc2)cc1)NCc1ccc2c(c1)OCO2
inactive: SN12C renal 89.9% | UO-31 renal 73.7% | TK-10 renal 77% | ACHN renal 104% | CAKI-1 renal 32.5% | MOLT-4 leukemia 55.2% | RPMI-8226 leukemia 67.7% | OVCAR-8 ovarian 91.1% | OVCAR-5 ovarian 110% | OVCAR-4 ovarian 107% | SK-OV-3 ovarian 82.4% | IGROV1 ovarian 60.4% | OVCAR-3 ovarian 58.9% | HS 578T breast 69.8% | NCI/ADR-RES ovarian 47.8%

CC(=O)c1ccc2c(ccc3ccccc32)c1
inactive: SN12C renal 102% | ACHN renal 110% | CAKI-1 renal 107% | A498 renal 92.8% | CCRF-CEM leukemia 86.2% | SR leukemia 97.2% | RPMI-8226 leukemia 101% | OVCAR-8 ovarian 94.7% | OVCAR-5 ovarian 104% | SK-OV-3 ovarian 112% | IGROV1 ovarian 101% | OVCAR-3 ovarian 115% | HS 578T breast 107% | NCI/ADR-RES ovarian 108%

CC(CN1CCCCC1)NC(=O)c1scnc1-c1ccccc1 (configuration not stated)
inactive: SN12C renal 106% | UO-31 renal 83.7% | TK-10 renal 98.1% | ACHN renal 109% | CAKI-1 renal 87.3% | MOLT-4 leukemia 104% | RPMI-8226 leukemia 101% | OVCAR-8 ovarian 100% | OVCAR-5 ovarian 118% | OVCAR-4 ovarian 108% | SK-OV-3 ovarian 103% | IGROV1 ovarian 105% | OVCAR-3 ovarian 112% | HS 578T breast 195% | NCI/ADR-RES ovarian 99.4%

Nc1ccc(NC(=O)c2cccc(N)c2)cc1
inactive: EKVX NSCLC 86.6% | SN12C renal 99.5% | TK-10 renal 123% | ACHN renal 97.8% | CAKI-1 renal 56.4% | A498 renal 90.6% | CCRF-CEM leukemia 88.8% | RPMI-8226 leukemia 94.5% | OVCAR-5 ovarian 101% | OVCAR-4 ovarian 104% | SK-OV-3 ovarian 103% | OVCAR-3 ovarian 107% | HS 578T breast 97.1% | NCI/ADR-RES ovarian 111%

Cc1cc(=O)n(-c2ccc(F)cc2)[nH]1
inactive: SN12C renal 104% | UO-31 renal 83.3% | TK-10 renal 136% | ACHN renal 96% | CAKI-1 renal 98.9% | A498 renal 99.7% | MOLT-4 leukemia 99.7% | SR leukemia 97.1% | RPMI-8226 leukemia 94.2% | OVCAR-8 ovarian 95.2% | OVCAR-5 ovarian 94.9% | OVCAR-4 ovarian 99.2% | SK-OV-3 ovarian 95.3% | IGROV1 ovarian 102% | OVCAR-3 ovarian 103% | HS 578T breast 102% | NCI/ADR-RES ovarian 109%
